Screens (PubChem BioAssay)
A selection: hits, their analogues and other compounds. The true share with any hit is near 1.2%.
GLD-1 RNA inh: GLD-1-TGE RNA interaction inhibition (C. elegans) | inhibition, % at 5.96 µM | purified GLD-1 + fluorescein TGE RNA, fluorescence polarization | 0.44% of 320,000 active | AID 2280 | Q17339;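 active means percent inhibition above a per-plate cutoff, the plate mean of test compounds plus 3 SD, cut at about 30% in these data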
Target sequence (Q17339 whole entry, looked up): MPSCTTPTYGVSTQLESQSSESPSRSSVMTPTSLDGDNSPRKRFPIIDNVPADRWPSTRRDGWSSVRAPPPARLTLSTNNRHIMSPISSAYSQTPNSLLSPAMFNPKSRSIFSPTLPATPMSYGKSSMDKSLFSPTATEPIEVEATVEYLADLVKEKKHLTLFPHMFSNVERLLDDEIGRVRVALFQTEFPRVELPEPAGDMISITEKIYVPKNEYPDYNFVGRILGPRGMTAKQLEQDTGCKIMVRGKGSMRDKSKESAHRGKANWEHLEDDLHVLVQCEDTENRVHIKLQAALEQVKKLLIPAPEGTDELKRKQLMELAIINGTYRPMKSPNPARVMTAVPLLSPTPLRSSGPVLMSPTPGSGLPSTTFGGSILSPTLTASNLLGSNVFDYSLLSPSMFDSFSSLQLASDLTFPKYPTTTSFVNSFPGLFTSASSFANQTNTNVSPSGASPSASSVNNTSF
RTF Ca sens act: increases calcium sensitivity of human cardiac regulated thin filaments. P19429+P45379. IANBD-labeled TnC RTF fluorescence at EC20 calcium; 0% EC20 calcium, 100% full calcium. activation, % at 7.2 µM. 0.24% of 340,000 active;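 active means activation above the mean over all tested compounds plus 3 SD, cut at about 30% in these data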;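 further: rise in fluorescence read as greater calcium sensitivity of cardiac thin filaments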
Cardiac RTF inh: cardiac RTF calcium desensitization. 0.12% of 340,000 active. P19429+P45379. inhibition, % at 7.15 µM. IANBD-labeled cardiac RTF, Ca2+ fluorescence;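 active means inhibition above the mean inhibition of all tested compounds plus 3 SD, cut at about 17% in these data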;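 further: assay run at fixed EC70 calcium of 1.6 mM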
E coli Lon inh: inhibits E. coli Lon protease; P0A9M0; purified E. coli Lon protease, fluorescence polarization; 0.42% of 360,000 active; inhibition, % at 7.94 µM; in the data active means inhibition above about 13%, passing the limit was not always enough
Bcl-xL primary: blocks human Bcl-xL binding to Bim BH3 peptide; 0.7% of 320,000 active; Q07817; inhibition, % at 10.9 µM; GST-Bcl-xL / FITC-Bim BH3 peptide fluorescence polarization;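 active means inhibition above the mean of all tested compounds plus 3 SD, cutoff set per campaign, cut at about 30% in these data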;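 further: inhibitors lower millipolarization by displacing the labeled peptide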
Each line names hits and unclear results; the compound was inactive in the other large screens.

CN1/C(=C\P(=O)(N(C)C)N(C)C)C(C)(C)c2ccccc21	GLD-1 RNA inh 59, Bcl-xL primary 45
COCCCn1c(=N)c(C(=O)NCc2ccc3c(c2)OCO3)cc2c(=O)n3cccc(C)c3nc21	none (no result: GLD-1 RNA inh, Bcl-xL primary)
CCOC(=O)c1c(C)nc2c(c1-c1cc(OC)ccc1OC)C(=O)c1ccccc1-2	none
O=C(Nc1ccnn1C1CCN(C2CCC2)CC1)c1cccc(F)c1	none
N#C/C(=C/c1ccc(N2CCOCC2)o1)C(=O)NC1CCCCC1	RTF Ca sens act 50
Nc1c(N(CCCO)C(=O)CCCN2C(=O)c3cccc4cccc(c34)C2=O)c(=O)[nH]c(=O)n1Cc1ccccc1	none (no result: GLD-1 RNA inh, Bcl-xL primary)
O=C(Nc1nc2c(s1)CN(Cc1ccccc1)CC2)c1cccc(S(=O)(=O)N2CCc3ccccc32)c1	RTF Ca sens act 67, Bcl-xL primary 55
COc1cc(NC(C)C(=O)N2CC(C)OC(C)C2)cc(OC)c1 (stereo not given)	Bcl-xL primary 72
CCC1=C/C(=C/N(C)c2ccccc2)C(=O)S1	Bcl-xL primary 31
COC(=O)c1cc2ccccn2c2c(C(=O)OC)c(C(=O)OC)cc1-2	none
COc1ccccc1C(=O)Nc1ccnn1C1CCN(C2CCSCC2)CC1	Bcl-xL primary 42
CC(C)(C)c1csc(NC(=O)Cc2ccc(S(=O)(=O)N3CCOCC3)s2)n1	Bcl-xL primary 33
CC(C)OC(=O)c1c2c(n3ccccc13)C(=O)c1ccccc1C2=O	Bcl-xL primary 88.9
Cc1cc(C)nc(NS(=O)(=O)c2ccc(NC(=O)c3cc4c(=O)n5cccc(C)c5nc4n3C)cc2)n1	Bcl-xL primary 30
OCCCc1nc2n(n1)C(c1cccs1)C=C(c1ccc(Br)cc1)N2 (stereo not given)	GLD-1 RNA inh 163, Bcl-xL primary 189 (no result: RTF Ca sens act, Cardiac RTF inh, E coli Lon inh)
Cc1c(C(=O)c2ccc(F)cc2F)c2ccccn2c1CCC#N	GLD-1 RNA inh 90.1, Bcl-xL primary 100.5
CCOC(=O)c1cc(-c2ccc(/C=C3/C(=O)NC(=O)C(C#N)=C3C)o2)ccc1Cl	GLD-1 RNA inh 42.2, Bcl-xL primary 85.3
COCCN(C(=O)CN1CCCc2ccccc21)c1c(N)n(Cc2ccccc2)c(=O)[nH]c1=O	RTF Ca sens act 60.7
COc1ccccc1NC(=O)Cn1cncc1-c1ccc([N+](=O)[O-])cc1	none
COc1ccc(N(CC(=O)NC(C)C)C(=O)CCC(=O)Nc2ccccn2)cc1	none
CCCC(=O)N1CCC1(C)C(=O)NS(=O)(=O)c1ccc(F)cc1F (stereo not given)	none (no result: GLD-1 RNA inh, RTF Ca sens act, Cardiac RTF inh, Bcl-xL primary)
Cc1ccc(C(=O)Nc2ccc(Br)cc2)cc1S(=O)(=O)Nc1ccccn1	none
CCn1c(SCC(=O)N2CCN(C)CC2)nc2c1c(=O)n(C)c(=O)n2C	none
O=C(N/N=C/c1sc(=O)n(-c2ccccc2)c1Cl)c1ccccc1	none
Oc1ccc(N=Nc2nc(-c3ccccc3)c(-c3ccccc3)[nH]2)cc1	GLD-1 RNA inh 84.0
CN=C(c1ccco1)n1c(=S)nc(-c2ccco2)n(C)c1=S	Bcl-xL primary 33
C=CCN1C=CC(=C/C=C(/C#N)C(=O)OCC)C=C1	RTF Ca sens act 123.0
CCOCCCNC(=O)/C(C#N)=C/c1ccc([N+](=O)[O-])o1	GLD-1 RNA inh 46, Bcl-xL primary 34
O=C(O)C1Nc2c(Cl)cc(Cl)c(Cl)c2C2C=CCC12 (stereo not given)	Bcl-xL primary 65.3
CCCc1cc(=O)[nH]c(-n2[nH]c3c(c2=O)CCCC3)n1	Bcl-xL primary 47
CCOc1ccc(C(=O)C[n+]2cccc3cc(C)ccc32)cc1	Bcl-xL primary 35
Cc1cc(C)c2c(SC(C)C)nc(N)nc2n1	RTF Ca sens act 47
CCOc1cccc(C(=O)Nc2ccc3[nH]ncc3c2)c1	none
C/C(=N/NC(=O)CCc1c(C)n[nH]c1C)c1cccc([N+](=O)[O-])c1	none
O=c1c2ccccc2sc2ccc(NCCCN3CCOCC3)cc12	GLD-1 RNA inh 36
O=C(Nc1ccc(F)c(Cl)c1)NC1CC1	none
COc1ccc(OC)c(/C=C2\NC(=O)NC2=O)c1	none
c1cncc(-c2cnc3ccccc3c2)c1	none
CC(=O)N1[C@H](C)C=C[C@]1(Cc1ccccc1)C(=O)NCCN1CCOCC1	none
N#CC1(NC(=O)COC(=O)c2cc(O)c3ccccc3c2O)CCCCC1	Bcl-xL primary 31
Cc1ccc(N2C(=O)[C@@H]3[C@H](C2=O)C2c4ccccc4C=CN2[C@@H]3C(=O)c2ccco2)c(C)c1 (stereo not given in full)	GLD-1 RNA inh 62.0, Bcl-xL primary 72.8
CCOC(=O)C1=C(CSc2nc3c(cc2C#N)CN(C)CC3)OC(N)=C(C#N)C1c1ccc(F)cc1 (stereo not given)	Bcl-xL primary 39
Cc1cc2oc3cc(NCCC4CCCN4C)ccc3c(=O)c2cc1C (stereo not given)	none
C/C(=N/NC(=O)CNC(=O)Cc1ccccc1)c1ccco1	RTF Ca sens act 39
COc1ccc(C2=CC3=C(Br)C(=O)C(C)(OC(=O)C4CCCC4)C(=O)C3=CO2)cc1 (stereo not given)	Bcl-xL primary 31.1
CC(C)N(C(=O)Nc1ccc2nsnc2c1)C(C)C	Bcl-xL primary 52 (no result: RTF Ca sens act, Cardiac RTF inh, E coli Lon inh)
CS(=O)(=O)n1nc(-c2ccc(Cl)cc2)nc1N	none
Cc1ccc(-c2cc(C(=O)NC3=NCCS3)c3ccccc3n2)cc1C	Bcl-xL primary 90.0
O=S1(=O)N=C(N(CCO)/N=C/c2ccc(Cl)cc2)c2ccccc21	none
CC1=Nc2ccccc2/C1=C\c1nc(-c2ccc(F)cc2)oc1O	GLD-1 RNA inh 172, RTF Ca sens act 84, Bcl-xL primary active
CC(=O)Oc1ccc2c(c1)Oc1cc(OC(C)=O)ccc1C21OC(=O)c2ccccc21	GLD-1 RNA inh 142, RTF Ca sens act active, Bcl-xL primary 181 (no result: E coli Lon inh)
O=C(COc1ccccc1)NCc1ccccc1	none
CC(=O)N1c2ccccc2C(=O)C1N1CCCCC1 (stereo not given)	GLD-1 RNA inh 58, Bcl-xL primary 65
CC(C)SCC(=O)Nc1ncc2c(n1)-c1ccccc1CC2	Bcl-xL primary 35
O=C(O)CSc1cccc[n+]1[O-]	none
Cc1nn2c3ccccc3n(C)c2nc1=O	none
CCOCCCn1c(=NC(=O)c2cccs2)c(C#N)cc2c(=O)n3ccccc3nc21	GLD-1 RNA inh 55, Bcl-xL primary 91
CSCC(C)N1CCC(n2nccc2NC(=O)CCCc2ccccc2)CC1 (stereo not given)	GLD-1 RNA inh 45, Bcl-xL primary 99
NS(=O)(=O)c1cccc(NC(=O)CSc2nnc(-c3ccccc3)o2)c1	none (no result: Bcl-xL primary)
Nc1c(-c2ccsc2)cnc2ncnn12	none
CCOc1cc2nc(-c3ccc(OC)c(OC)c3)nc(N3CCOCC3)c2cc1OC	none (no result: RTF Ca sens act, Cardiac RTF inh, E coli Lon inh)
Cc1oc(C)c2c(=O)ccc3c(c12)OC(N)=C(C#N)C3c1ccccc1 (stereo not given)	Bcl-xL primary 32
O=C(c1ccccc1)c1ccc(N2CCN(C(=O)c3cccc(F)c3F)CC2)c(F)c1	none
